Screening data: PubChem BioAssay, several laboratories
Rows were chosen to be rich in hits. Some 2.8% of all compounds tested hit in one or more screens of this group.
PP1 inh = blocks human PP1-alpha phosphatase, a PP5 counter-screen; P62136; inhibition, % at 6.7 µM; actives 0.9% (n = 320,000); purified PP1alpha, OMFP fluorescence;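 active means inhibition above the mean inhibition of all tested compounds plus 3 SD, computed separately for each screening campaign, cut at about 15% in these data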
IDE act = activators of human insulin-degrading enzyme in cells | P14735 | HEK cells, FAbeta-B cleavage, fluorescence polarization; 0% vehicle, 100% cell-free pure enzyme wells | activation, % at 5.96 µM | actives 0.073% (n = 340,000);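 active means activation above the mean of all tested compounds plus 3 SD, set per screening campaign, cut at about 17% in these data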
Target sequence (P14735 whole entry, looked up): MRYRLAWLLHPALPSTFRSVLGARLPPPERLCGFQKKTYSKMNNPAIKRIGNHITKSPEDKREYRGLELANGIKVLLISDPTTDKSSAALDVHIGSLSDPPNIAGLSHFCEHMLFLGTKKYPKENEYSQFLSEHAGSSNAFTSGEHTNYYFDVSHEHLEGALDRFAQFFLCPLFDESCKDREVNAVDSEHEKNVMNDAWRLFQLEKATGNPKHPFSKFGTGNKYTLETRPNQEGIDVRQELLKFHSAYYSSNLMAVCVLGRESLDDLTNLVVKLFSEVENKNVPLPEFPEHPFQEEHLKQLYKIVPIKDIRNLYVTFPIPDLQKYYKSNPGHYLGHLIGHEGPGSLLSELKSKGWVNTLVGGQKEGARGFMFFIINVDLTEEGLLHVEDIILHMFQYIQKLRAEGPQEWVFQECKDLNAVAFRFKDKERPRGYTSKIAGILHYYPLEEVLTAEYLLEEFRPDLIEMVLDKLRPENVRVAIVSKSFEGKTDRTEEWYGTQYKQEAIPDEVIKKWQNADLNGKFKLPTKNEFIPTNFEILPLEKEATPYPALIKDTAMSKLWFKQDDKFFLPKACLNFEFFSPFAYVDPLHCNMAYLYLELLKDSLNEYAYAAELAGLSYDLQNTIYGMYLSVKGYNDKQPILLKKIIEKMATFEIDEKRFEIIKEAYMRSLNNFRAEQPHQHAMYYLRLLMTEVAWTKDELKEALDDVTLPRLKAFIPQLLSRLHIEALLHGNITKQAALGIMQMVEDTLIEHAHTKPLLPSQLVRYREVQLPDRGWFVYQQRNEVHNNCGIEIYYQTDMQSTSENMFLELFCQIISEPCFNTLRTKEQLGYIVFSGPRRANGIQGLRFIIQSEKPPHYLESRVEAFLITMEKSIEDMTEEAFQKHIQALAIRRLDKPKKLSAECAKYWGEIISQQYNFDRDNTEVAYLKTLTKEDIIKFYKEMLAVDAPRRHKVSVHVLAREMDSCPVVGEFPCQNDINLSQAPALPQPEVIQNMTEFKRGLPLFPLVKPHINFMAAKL
PP5 primary = blocks human protein phosphatase 5 activity | P53041 | purified PP5c, OMFP substrate fluorescence | inhibition, % at 6.7 µM | actives 0.18% (n = 320,000);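 active means inhibition above the campaign's mean inhibition across all tested compounds plus 3 SD, cut at about 9.5% in these data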
SKKanGAS inh = SKKanGAS growth inhibition; S. pyogenes SKKanGAS, kanamycin growth, BacTiter-Glo, 6 h; inhibition, % at 7.5 µM; actives 1.3% (n = 300,000);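 active means mean replicate score, as percent of positive control median, at least 50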;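 further: strain carries kanamycin resistance gene driven by streptokinase promoter and grows in 40 µg/ml kanamycin; loss of luminescence reflects streptokinase promoter inhibition or plain growth inhibition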
Granule exo inh = lytic granule exocytosis inhibition. actives 0.66% (n = 360,000). TALL-104 LAMP-1 surface exposure, flow cytometry; cells stimulated with thapsigargin and PMA. inhibition, % at 10 µM;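 active means inhibition above about 55%, limit read from the data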
IDE cell inh = cellular human IDE inhibition; inhibition, % at 5.59 µM; HEK cells, FAbetaB cleavage, fluorescence polarization; actives 0.41% (n = 320,000); P14735;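 active means percent inhibition above the average of all tested compounds plus 3 SD, set per screening campaign, cut at about 16% in these data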;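 further: IDE supplied by intact live HEK cells; FP after avidin binding of uncleaved biotin substrate so inhibition keeps polarization high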
PP1 confirm = confirmation of human PP1 phosphatase inhibitors | shares compounds with PP1 inh | purified PP1alpha, OMFP substrate fluorescence | inhibition, % at 6.7 µM | actives 52% (n = 1,900);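 active means mean PP1 inhibition above a set limit taken from the earlier primary screen, cut at about 15% in these data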
PP5 counter = inhibits human PP5 phosphatase in PP1 counter-screen | actives 4% (n = 1,900) | inhibition, % at 6.7 µM | purified PP5c, OMFP fluorescence | shares compounds with PP1 inh | AID 2360;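 active means mean PP5 inhibition over triplicate wells above about 9.5% taken from the earlier PP1 screen, limit read from the data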
Numbers stand for hits; n = inactive; u = inconclusive; x = not tested or not shown.

SMILES | PP1 inh | IDE act | PP5 primary | SKKanGAS inh | Granule exo inh | IDE cell inh | PP1 confirm | PP5 counter
O=Cc1ccccc1OCCCOc1cccc2cccnc12 | n | n | n | n | n | n | x | x
CC(=O)c1ccc(-c2ccc(-c3cc(=O)oc4c(C(C)C)ccc(C)c34)cc2)cc1 | x | n | x | x | n | x | x | x
CCOC(=O)c1ccc([N+](=O)[O-])c(CS(=O)(=O)c2ccc(Cl)cc2)c1 | n | n | n | n | n | n | x | x
NC(=O)CC(NC(=O)Cc1ccc(Br)cc1)c1ccc(N2CCC(Br)CC2)c([N+](=O)[O-])c1 (stereo not given) | 27 | n | n | n | n | n | 16 | n
Oc1c(CN2CCN(c3ccccn3)CC2)cc(Cl)c2cccnc12 | 26 | n | n | 108 | n | n | 30 | n
CSCCC(NC(=O)COc1ccccc1)C(=O)OCc1ccc([N+](=O)[O-])cc1 (stereo not given) | n | n | n | n | n | n | x | x
Cc1cccc2c1c(N=NC(N)=S)c(O)n2C1OC(CO)C(O)C(O)C1O (stereo not given) | n | n | n | n | n | n | x | x
CC(C)CC(=O)Nc1ccc(C(=O)Cn2nc(C(=O)O)c3ccccc3c2=O)cc1 | 20 | n | n | n | n | n | 23 | n
COc1ccc(C2/C(=C(/O)c3ccc(C)cc3)C(=O)C(=O)N2c2ccccn2)cc1 (stereo not given) | n | n | n | n | n | n | x | x
COc1ccccc1CNC(=O)CCCc1nnc2n(C)c(=O)c3sccc3n12 | n | n | n | n | n | n | x | x
O=C1CN(C(=O)NCC(=O)N[C@@H](C(=O)O)c2ccccc2)c2ccccc2N1 | 18 | n | n | n | n | n | n | n
O=C(CC1SC2=NCCN2C1=O)Nc1ccc(Cl)cc1 (stereo not given) | n | n | n | n | n | n | x | x
Cc1cc(C)c2nc(NNC(=O)c3ccc(S(=O)(=O)N4CCc5ccccc5C4)cc3)sc2c1 | 22 | n | n | 78 | n | n | 27 | n
O=C(COC(=O)c1ccc(OC(F)F)cc1)NCc1cccs1 | x | n | x | x | n | n | x | x
Cc1cc(N2C(=O)C(O)=C(C(=O)c3cc4ccccc4o3)C2c2ccc(OC(C)C)cc2)no1 (stereo not given) | 23 | n | n | n | n | n | 34 | n
O=C(c1ccc(O)cc1)c1ccc(O)cc1O | n | n | n | n | n | n | x | x
Cn1cccc1C(=O)Nc1nc(-c2ccccn2)cs1 | 32 | n | n | 81 | n | n | 41 | n
COc1cc(/C=C/C(=O)O)cc(OC)c1O | n | n | n | n | n | n | x | x
Cc1ccc(C)c(S(=O)(=O)N2CCN(Cc3ccc(O)c4ncccc34)CC2)c1 | 31 | n | n | u | n | n | 30 | n
CN(C)c1ccc(N=Nc2ccc(S(N)(=O)=O)cc2)cc1 | 20 | n | n | n | n | n | n | n
CN1CCN(S(=O)(=O)c2cccc(C(=O)Oc3ccc(Br)cc3F)c2)CC1 | 34 | n | n | n | n | n | n | n
Nc1nn2c(-c3ccccc3)cc(=O)[nH]c2c1N=Nc1ccc(O)cc1 | 28 | n | n | n | n | n | 20 | n
